This is a sample that favours compounds with a hit; in the whole collection about 6.7% have one here.
KB-V1 cytotox – kills drug-selected multidrug resistant KB-V1 cells; KB-V1 MDR cells viability, CellTiter-Glo, 72 h; Potency, µM (titrated, usually from 46.1 µM), usual class: cytotoxic; 3.4% of 400,000 active; AID 1347076; note: nearly all actives have a fitted effect of over 60% in size
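qHTS viability screen in drug-selected KB-V1 MDR cells: 72 h compound treatment at 37 degrees C, ATP luminescence end point.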
KB-3-1 cytotox – KB-3-1 parental cell cytotoxicity. KB-3-1 viability, CellTiter-Glo ATP luminescence, 72 h. Potency, µM (titrated, usually from 46.1 µM), actives largely listed as cytotoxic. 1.4% of 400,000 active; note: nearly all actives have a fitted effect of over 60% in size
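Cells are dispensed, compounds pinned in, plates held at 37 °C for 72 h, then CellTiter-Glo is added and luminescence read after 10 minutes. Cell line: parental KB-3-1 in phenol-red-free DMEM, 10% FBS.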
PINK1 expr mod – modulators of PINK1 expression; PINK1 immunofluorescence, high-content cytometry, 24 h; Potency, µM (doses to about 76.6 µM), hits mostly activators; 0.2% of 410,000 active; AID 624263; active = well fitted activation curve with a large enough effect; inconclusive = small, poorly fitted or top-dose-only effect; cell line not stated here; note: nearly all actives have a fitted effect of over 65% in size
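Stable cell line, 250 cells/well, 12 h attachment; compounds pinned at 5 concentrations, 24 h; CCCP control. Fixed with nuclear dye, primary antibodies 12 h at 10 degrees C, secondary plus cell stain; laser-scanning cytometer read.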
MCF10A rereplic – DNA re-replication induction in MCF 10a cells; Potency, µM (top dose mostly 46.1 µM), most hits filed as activators; 2.9% of 350,000 active; MCF 10A DNA re-replication, Hoechst nuclear intensity, 48 h; AID 624296; note: nearly all actives have a fitted effect of over 50% in size
SW480 rerep – induces DNA re-replication in SW480 colon adenocarcinoma cells; SW480 DNA re-replication, Hoechst DNA content imaging, 48 h; Potency, µM (doses to about 46.1 µM), most hits filed as activators; 1.8% of 340,000 active; AID 624297; note: nearly all actives have a fitted effect of over 55% in size
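Per well, 250 cells were exposed to pinned compound for 48 hr. Nuclear DNA was visualised with Hoechst (40 min, 37 C) and total object intensity recorded by fluorescence scanning.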
A number is an active result; – = inactive; ? = inconclusive; · = no result given. Unless noted, calls come from the whole dose curve; as a rule, active = well fitted curve in the direction sought with a large enough effect; inconclusive = small, poorly fitted or top-dose-only effect, or another doubt; inactive = no such curve, though single readings can be large; an effect the other way counts as inactive or inconclusive.

SMILES	KB-V1 cytotox	KB-3-1 cytotox	PINK1 expr mod	MCF10A rereplic	SW480 rerep
Cc1nn(-c2ccccc2)c(C)c1CC(=O)NCC1Cc2cc(F)cc(-c3cccnc3)c2O1 (configuration not stated)	·	·	–	·	·
COCCCn1c(SCc2nnc(-c3ccc(OC)c(OC)c3)o2)nc2ccccc2c1=O	?	–	–	–	–
O=C(COc1cccc(NC(=O)c2ccccc2)c1)c1ccccc1	–	–	–	–	–
Cc1ccc(NS(=O)(=O)c2ccc3c(c2)c(=O)n(C)c(=O)n3C)cc1F	?	18.4µM	–	–	?
COCCn1c(Br)nc2c1c(=O)n(C)c(=O)n2C	–	–	–	–	–
COc1nc(OC)nc(Oc2ccc(Cl)cc2[N+](=O)[O-])n1	–	–	–	–	–
CC1CCCC(C)N1C(=O)CSc1ncccn1 (configuration not stated)	–	–	–	–	–
O=Cc1cc2c3c(c1)CCCN3CCC2	–	–	·	·	·
O=C(CCn1c(=O)[nH]c2ccsc2c1=O)N(CCc1ccccc1)Cc1ccccc1	21µM	?	–	–	–
CC(C)Cn1c(N)c(C(=O)COC(=O)c2c(F)cccc2F)c(=O)n(C)c1=O	–	?	–	0.52µM	–
FC(F)(F)Oc1ccc(Nc2nc(N3CCOCC3)nc(N3CCOCC3)n2)cc1	–	–	–	?	21µM
COc1ccc(C2=Nc3ccccc3N(C(=O)c3cc(Cl)cc(Cl)c3)C2C(=O)NCc2ccccc2)cc1 (configuration not stated)	?	–	·	·	·
Cc1cccc2cc3c(NC(=O)c4ccccn4)nn(C)c3nc12	–	–	–	8.2µM	?
O=C(Nc1ccc(F)cc1F)c1ccc(-n2cnnc2)cc1	–	–	–	·	·
COCCNC(=O)C1(C)CCN(C(=O)c2cccnc2Oc2ccccc2)C1 (configuration not stated)	–	–	–	·	·
CCSc1nnc(-c2ccc(Cl)cc2)c2ccccc12	–	–	–	–	–
C/C(=N\NC(=O)COc1ccc(C)cc1[N+](=O)[O-])c1cccs1	–	–	–	–	?
CCOc1ccc(C(=O)N2CCC(C(=O)c3ccc4c(c3)OCCO4)CC2)cc1	4.1µM	–	–	–	–
CCOCCn1c(C)c(C(=O)OCC)c2cc(O)c3ccccc3c21	2.1µM	–	–	–	–
Cc1cccc2c(N=NC(=O)C(C)n3cnc4ccccc4c3=O)c(O)[nH]c12 (configuration not stated)	–	–	–	–	–
C[C@@H](CN(C)C)CN1c2ccccc2Sc2ccccc21	·	·	·	–	–
Nc1nc(NCCc2ccccc2)c2[nH]cnc2n1	–	–	–	·	·
O=C(COc1ccc([N+](=O)[O-])cc1)N(Cc1ccccc1)Cc1ccccc1	18.4µM	–	–	–	–
COc1ccccc1-c1noc(-c2ccc(N3CCC(C)CC3)c([N+](=O)[O-])c2)n1	–	–	–	·	·
COc1ccc(-n2c(=O)c(-c3ccc(Cl)cc3)nc3cnc(N4CCOCC4)nc32)cc1	·	·	–	·	·
SMILES	KB-V1 cytotox	KB-3-1 cytotox	PINK1 expr mod	MCF10A rereplic	SW480 rerep
CN(C)CCNc1nc(-c2ccco2)c2c(c1C#N)CC(C)(C)OC2	–	–	–	–	–
COc1ccc(CNCCC(c2ccc(OC(C)C)cc2)c2ccccc2OC)cc1 (configuration not stated)	20.6µM	?	–	?	?
COc1ccc2c(Cn3cnc4cc([N+](=O)[O-])ccc4c3=O)cc(=O)oc2c1	4.61µM	4.61µM	–	9.2µM	5.8µM
Cc1cc(C)c(C(=O)COC(=O)C2CCN(c3ccc(C(F)(F)F)cn3)CC2)c(C)c1	–	–	–	–	–
CC(C)N(C(=O)COc1ccc(Br)cc1Cl)C(C)C	15µM	–	–	–	–
Brc1ccc(/C=N/Nc2ccc3ccccc3n2)cc1	–	–	–	?	–
COc1ccccc1-c1cc(C(=O)Nc2cccnc2)no1	?	0.164µM	?	?	0.517µM
CCCC(=O)Nc1ccc(NC(=O)c2ccco2)c(OC)c1	–	–	3.5µM	–	–
CCCOc1ccc(Oc2nc(NCC(C)C)nc(N3CCOCC3)n2)nn1	·	·	–	·	·
COc1c(Cl)cc(Cl)cc1/C=C/C(=O)c1ccc(NC(=O)c2cccs2)cc1	18µM	?	–	3.7µM	6.5µM
Cn1c(=O)c2nc(NCc3ccccc3)sc2n(C)c1=O	–	–	–	–	–
CCOc1ccc(N2C(=O)CC(NCCc3c[nH]c4ccccc34)C2=O)cc1 (configuration not stated)	–	–	–	–	2.9µM
COc1ccc(-c2nnc(SCC(=O)N(Cc3ccccc3)C(C)(C)C)o2)cc1OC	9.2µM	?	–	?	–
CCOc1cccc2cc(-c3nc4sc5c(c4c(=O)[nH]3)CCC(C)C5)c(=O)oc12 (configuration not stated)	·	·	–	·	·
O=C(N/N=C/c1ccc2c(c1)OCO2)c1ccccn1	14.6µM	?	·	–	–
COc1cccc2sc(Nc3nnc(-c4cccs4)o3)nc12	?	?	–	23.1µM	–
COc1cc(C(=O)CCN2CCC(c3ccccc3)C2)cc(OC)c1OC (configuration not stated)	–	–	–	3.66µM	?
CC1CCN(C(=O)COC(=O)c2cccc(S(=O)(=O)N(C)c3ccccc3)c2)CC1	20.6µM	–	–	?	–
CCCCN(C(=O)CCCc1nc2ccccc2c(=O)[nH]1)c1c(N)n(CCCC)c(=O)[nH]c1=O	–	?	–	–	–
O=C(Nc1ccc2snnc2c1)Nc1cccc2ccccc12	?	20.6µM	?	?	–
Cc1ccc(CN2C(=O)CSCC2(C)C(=O)NCc2ccccc2)cc1 (configuration not stated)	?	–	·	·	·
Cc1ccc2c(c1)C(=O)C(=O)N2Cc1ccccc1	–	?	–	?	?
CC(C)CN1C(=O)CSCC1(C)C(=O)NCc1ccccc1 (configuration not stated)	–	–	·	·	·
COc1ccccc1OCC(=O)N(Cc1nc(-c2ccccc2)no1)C1CCCCC1	16µM	?	–	–	–
Cc1cc(C(=O)N/N=C/c2cc(Br)cc(Br)c2OC(=O)c2cccc(F)c2)n[nH]1	?	?	–	14.6µM	0.92µM

Bioassay records deposited in PubChem by National Center for Advancing Translational Sciences (NCATS).
